According to PubChem BioAssay AID1159580 (chemical genetic matrix, 2015):
Out of some 5,500 compounds screened, about 2,000 (36%) were called active. About 18% were inconclusive and are not listed. Rule as the data show it: active = normalized growth mostly below about 0.91 (no sharp cut-off); inconclusive = no clear call, values can overlap the other calls; inactive = mostly above about 0.92. Some of the results follow.

Assay: chemical genetic growth profiling, strain panel (AID 1159580);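 also: tested at 20 µM; growth read once vehicle control cultures reached saturation at 30 °C; 1 = growth at the plate median or of vehicle wells; lower values mean less growth of the strain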
Conditions: S. cerevisiae deletion strains, growth OD
[1] = locus YAR019C, strain CDC15, stronger effect = lower value
[2] = locus YBL105C, strain PKC1, stronger effect = lower value
[3] = locus YBR135W, strain CKS1, stronger effect = lower value
[4] = locus YBR136W, strain MEC1, stronger effect = lower value
[5] = locus YBR160W, strain CDC28, stronger effect = lower value
[6] = locus YDL017W, strain CDC7, stronger effect = lower value
[7] = locus YDL028C, strain MPS1, stronger effect = lower value
[8] = locus YDL101C, strain DUN1, stronger effect = lower value
[9] = locus YDL108W, strain KIN28, stronger effect = lower value
[10] = locus YDL132W, strain cdc53, stronger effect = lower value
[11] = locus YDL214C, strain PRR2, stronger effect = lower value
[12] = locus YDR052C, strain DBF4, stronger effect = lower value
[13] = locus YDR054C, strain cdc34, stronger effect = lower value
[14] = locus YDR226W, strain ADK1, stronger effect = lower value
[15] = locus YDR477W, strain SNF1, stronger effect = lower value
[16] = locus YER123W, strain YCK3, stronger effect = lower value
[17] = locus YER133W, strain GLC7, stronger effect = lower value
[18] = locus YFL009W, strain cdc4, stronger effect = lower value
[19] = locus YFL029C, strain CAK1, stronger effect = lower value
[20] = locus YFR003C, strain YPI1, stronger effect = lower value
[21] = locus YFR019W, strain FAB1, stronger effect = lower value
[22] = locus YFR028C, strain CDC14, stronger effect = lower value
[23] = locus YGR040W, strain KSS1, stronger effect = lower value
[24] = locus YGR052W, strain FMP48, stronger effect = lower value
[25] = locus YGR092W, strain DBF2, stronger effect = lower value
[26] = locus YHR030C, strain SLT2, stronger effect = lower value
[27] = locus YHR079C, strain IRE1, stronger effect = lower value
[28] = locus YHR082C, strain KSP1, stronger effect = lower value
[29] = locus YHR205W, strain SCH9, stronger effect = lower value
[30] = locus YIL147C, strain SLN1, stronger effect = lower value
[31] = locus YJL095W, strain BCK1, stronger effect = lower value
[32] = locus YJL128C, strain PBS2, stronger effect = lower value
[33] = locus YJL157C, strain FAR1, stronger effect = lower value
[34] = locus YJR016C, strain ILV3, stronger effect = lower value
[35] = locus YJR066W, strain TOR1 (second series), stronger effect = lower value
[36] = locus YJR066W, strain TOR1, stronger effect = lower value
[37] = locus YKL048C, strain ELM1, stronger effect = lower value
[38] = locus YKL067W, strain YNK1, stronger effect = lower value
[39] = locus YKL101W, strain HSL1, stronger effect = lower value
[40] = locus YKL193C, strain SDS22, stronger effect = lower value
[41] = locus YKL203C, strain TOR2, stronger effect = lower value
[42] = locus YLR113W, strain HOG1, stronger effect = lower value
[43] = locus YLR133W, strain CKI1, stronger effect = lower value
[44] = locus YLR403W, strain SFP1, stronger effect = lower value
[45] = locus YML070W, strain DAK1, stronger effect = lower value
[46] = locus YMR001C, strain CDC5, stronger effect = lower value
[47] = locus YMR205C, strain PFK2 (second series), stronger effect = lower value
[48] = locus YMR277W, strain FCP1, stronger effect = lower value
[49] = locus YNL006W, strain LST8, stronger effect = lower value
[50] = locus YNL020C, strain ARK1, stronger effect = lower value
[51] = locus YNL161W, strain CBK1, stronger effect = lower value
[52] = locus YNL183C, strain NPR1, stronger effect = lower value
[53] = locus YNL207W, strain RIO2, stronger effect = lower value
[54] = locus YNL222W, strain SSU72, stronger effect = lower value
[55] = locus YNL307C, strain MCK1 (second series), stronger effect = lower value
[56] = locus YOL078W, strain AVO1, stronger effect = lower value
[57] = locus YOL136C, strain PFK27, stronger effect = lower value
[58] = locus YOR061W, strain CKA2, stronger effect = lower value
[59] = locus YOR119C, strain RIO1, stronger effect = lower value
[60] = locus YOR231W, strain MKK1, stronger effect = lower value
[61] = locus YOR329C, strain SCD5, stronger effect = lower value
[62] = locus YPL031C, strain PHO85, stronger effect = lower value
[63] = locus YPL153C, strain RAD53, stronger effect = lower value
[64] = locus YPL204W, strain HRR25, stronger effect = lower value
[65] = locus YPL209C, strain IPL1, stronger effect = lower value
[66] = locus YPL256C, strain CLN2, stronger effect = lower value
[67] = locus YPR025C, strain CCL1, stronger effect = lower value
[68] = locus YPR106W, strain ISR1, stronger effect = lower value
[69] = locus YPR111W, strain DBF20, stronger effect = lower value
[70] = strain NNK1, stronger effect = lower value
[71] = strain TSCII, stronger effect = lower value

Measured: normalized growth

FC(F)(F)c1cccc(NC(=S)NN=C2CCCCCC2)c1
active: [26] 0.846 | [42] 0.811 | [66] 0.84
inactive: [1] 0.978 | [2] 0.983 | [3] 0.994 | [4] 0.987 | [5] 0.991 | [6] 0.983 | [7] 0.997 | [8] 0.984 | [9] 1 | [10] 0.989 | [11] 0.909 | [12] 0.982 | [13] 0.966 | [14] 0.978 | [15] 0.91 | [16] 0.831 | [17] 0.892 | [18] 0.986 | [19] 0.983 | [20] 0.989 | [21] 0.946 | [22] 0.992 | [23] 0.914 | [24] 0.924 | [25] 0.823 | [27] 0.81 | [28] 0.997 | [29] 0.914 | [30] 0.987 | [31] 0.887 | [32] 0.98 | [33] 0.869 | [34] 0.993 | [35] 0.827 | [36] 0.907 | [37] 0.949 | [38] 0.92 | [39] 0.928 | [40] 0.986 | [41] 0.936 | [43] 0.921 | [44] 0.882 | [45] 0.897 | [46] 0.979 | [47] 0.936 | [48] 0.988 | [49] 0.986 | [50] 0.902 | [51] 0.987 | [52] 0.949 | [53] 0.98 | [54] 1 | [55] 0.798 | [56] 0.994 | [57] 0.896 | [58] 0.862 | [59] 0.973 | [60] 0.828 | [61] 0.988 | [62] 0.884 | [63] 0.872 | [64] 0.838 | [65] 0.988 | [67] 0.995 | [68] 0.994 | [69] 0.984 | [70] 1 | [71] 0.982

FC(F)(F)c1ccc(N2CCc3ccccc3C2)c(NC(=S)Nc2cc(Cl)cc(Cl)c2)c1
inactive: [1] 0.972 | [2] 0.981 | [3] 0.978 | [4] 0.997 | [5] 0.989 | [6] 0.982 | [7] 0.987 | [8] 0.978 | [9] 0.998 | [10] 0.985 | [11] 0.924 | [12] 0.98 | [13] 0.969 | [14] 0.99 | [15] 0.937 | [16] 0.908 | [17] 0.939 | [18] 0.983 | [19] 0.975 | [20] 0.993 | [21] 0.957 | [22] 0.971 | [23] 0.939 | [24] 1.01 | [25] 0.869 | [26] 1.15 | [27] 1.06 | [28] 1 | [29] 0.962 | [30] 0.993 | [31] 1.02 | [32] 0.968 | [33] 0.908 | [34] 0.985 | [35] 0.899 | [36] 1.02 | [37] 0.963 | [38] 0.931 | [39] 0.959 | [40] 0.974 | [41] 1.02 | [42] 1.03 | [43] 0.936 | [44] 0.945 | [45] 0.938 | [46] 0.969 | [47] 0.947 | [48] 0.972 | [49] 0.984 | [50] 0.934 | [51] 0.978 | [52] 1.03 | [53] 0.979 | [54] 0.979 | [55] 0.941 | [56] 0.976 | [57] 0.956 | [58] 0.908 | [59] 0.98 | [60] 1.01 | [61] 0.985 | [62] 0.929 | [63] 0.931 | [64] 0.939 | [65] 0.982 | [66] 1.07 | [67] 0.967 | [68] 0.982 | [69] 0.985 | [70] 0.991 | [71] 0.972
